# Laboratory results from PubChem BioAssay (NCI).
# About 83,000 compounds went through this panel and 20% of them were active in at least one assay; those are over-represented in the sample as a whole.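 Testing used 96-well plates and a 48-hour single-concentration exposure. Example: -40 means 40% of the starting cells died.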 Activity calls are given as the source filed them.
# Test system: NCI-H322M lung
# Experiment: NCI-60 one-dose screen, 48 h (100 = growth as untreated, 0 = no growth, -100 = all killed)
# Settings: 10 µM unless noted
# Protocol: Growth inhibition of the NCI-H322M human Non-Small Cell Lung tumor cell line is measured as a screen for anti-cancer activity. Cells are grown in 96 well plates and exposed to the test compound for 48 hours. Compounds are tested at a single concentration, which is 10^-5 M for most compounds. The reported endpoint is percent growth (GI% or GIPRCNT), where numbers from 0 - 100% represent growth inhibition, and numbers from -100% - 0 represent cell death. For example, a value of 40 represents 60% growth inhibition. A value of 0 means no net growth occurred over the course of the experiment. A value of -40 indicates 40% of cells at the beginning of the experiment died by the end of the experiment. A value of -100 means all cells are dead at the end of the experiment.
# NCI-60 Human Tumor Cell Lines Screen was performed using the standard one-dose NCI protocol, which is described in more detail at https://dtp.cancer.gov/discovery_development/nci-60/default.htm.
# Compounds with GIPRCNT values below 10 were considered active. Activity score was based on GIPRCNT using the following formula: […]
# Score is 0 for GIPRCNT values of 100 or above, 50 for GIPRCNT values of 0, and 100 for GIPRCNT values of -100.
row,Structure (SMILES),growth
1,O=[N+]([O-])c1ccc(N/N=C/c2ccccc2O)nc1,39.6% (inactive)
2,COc1cccc(/C(C)=N/NC(=O)CSc2nc3ccccc3c(=O)n2CCc2ccc(S(N)(=O)=O)cc2)c1,58.2% (inactive)
3,CCN(CC)c1cc(C)c(Cc2c(OC)ccc3ccccc23)cc1C,96.9% (inactive)
4,O=C(CCl)N1c2ccccc2Oc2ccc3ccccc3c21,91.4% (inactive)
5,CCN(CC)CCNC(=O)n1cc(-c2ccncc2)c(-c2cc(Cl)cc(OC)c2)n1,114% (inactive)
6,Cc1ccc(Nc2cc(Cl)c([N+](=O)[O-])cc2[N+](=O)[O-])cc1,86.7% (inactive)
7,NC(N)=NC1CCCCC1,102% (inactive)
8,CC(C)[C@@H]1C=C2CC[C@H]3[C@](C)(CN)CCC[C@]3(C)[C@H]2CC1,-6.11% (active)
9,NC(=O)N/N=C\c1ccc([N+](=O)[O-])o1,117% (inactive)
10,COc1cc(CN(CCC(O)N2CCCC2=O)Cc2ccc3c(c2)OCO3)cc(OC)c1OC (stereo not given),90.3% (inactive)
11,CCN(CC)c1ccc(/C=N/NC(=O)c2ccc(S(C)(=O)=O)cc2)c(O)c1,25% (inactive)
12,CCN(CC)CC(=O)Nc1c(C)cc(C(=O)NN)cc1C,89.1% (inactive)
13,O=C(NCCN1CCCCC1)n1cc(-c2ccncc2)c(-c2ccc(Cl)c(O)c2)n1,119% (inactive)
14,COc1ccc(-c2nc3ccccc3n3cccc23)cc1,96.6% (inactive)
15,N=C(N)c1ccc(-c2ccc(-c3cccs3)s2)cc1F,-92.4% (active)
16,O=C(/C=C/c1ccccc1)c1c[nH]c2ccccc2c1=O,-7.62% (active)
17,C[N+](C)(C)CCCCCCCCCC[N+](C)(C)C,118% (inactive)
18,CCOC(=O)c1ccc2c(c1)nc(-c1ccc(Cl)cc1)n2-c1cc(C(C)(C)C)[nH]n1,64.1% (inactive)
19,O=C(O/C(=C/c1ccccc1)C(F)(F)F)c1ccccc1,125% (inactive)
20,Cc1ccccc1NC(=O)c1sc2nc3c(cc2c1N)C(=O)CCC3,71.4% (inactive)

row,Structure (SMILES),growth
1,Cn1c(-c2ccccc2)cc(=O)n1-c1ccccc1,103% (inactive)
2,CCn1c(Cc2ccccc2Nc2c(Cl)cccc2Cl)nnc1SCC(=O)Nc1ccccc1C(F)(F)F,79.4% (inactive)
3,ClC1(Cl)C2CCCCCCC21 (stereo not given),109% (inactive)
4,O=C(Nc1ccncc1)C(=O)c1cn(S(=O)(=O)c2cccc(Cl)c2F)c2ccccc12,96.7% (inactive)
5,O=C1SCN(Cc2ccccc2)CN1Cc1ccccc1,95.3% (inactive)
6,COc1ccc2nc(-c3ccc(-c4noc(-c5ccc(Cl)cc5)n4)cc3)[nH]c2c1,67.5% (inactive)
7,COc1ccc2[nH]cc(C3(c4c[nH]c5ccc(OC)cc45)C(=O)Nc4ccc(F)cc43)c2c1,98.1% (inactive)
8,O=c1c2cc(Cl)ccc2oc2ccc(OCCCCCN3CCCCC3)cc12,89.7% (inactive)
9,O=C(O)CSc1ccc(NCc2oc(CO)cc(=O)c2O)cc1,110% (inactive)
10,CNCCCn1c2c(c3ccc(Cl)cc3c1=O)C(=O)c1cc(OC)cnc1-2,61.8% (inactive)
11,CN(C)N1C(=O)c2c(Cl)c(Cl)c(Cl)c(Cl)c2C1=O,112% (inactive)
12,CCOC(=O)Cn1c(-c2nonc2NC(=O)c2ccccc2F)nc2ccccc21,67.3% (inactive)
13,CNC(=O)c1c(NC(=O)c2ccc(C(C)C)cc2)sc2c1CCC(=O)C2,17.6% (inactive)
14,CCCNCCC(C)=O,119% (inactive)
15,COc1ccccc1CNCCCN1C(=O)c2ccc3c4c(ccc(c24)C1=O)C(=O)N(CCCCNCCCN)C3=O,5.96% (active)
16,COc1ccc(CNc2c3ccccc3nc3ccc(OC)cc23)cc1,23.5% (inactive)
17,CCOC(=O)C(CCCCC(NC(C)=O)(C(=O)OCC)C(=O)OCC)(NC(C)=O)C(=O)OCC,105% (inactive)
18,Nc1ncnc2c1N=C(c1ccc3c(c1)OCO3)CC(c1ccc(Cl)cc1)N2 (stereo not given),71.2% (inactive)
19,CC(C)CCC(=O)[C@@H](C)[C@H]1[C@@H](OC2OCC(O)C(O)C2NS(C)(=O)=O)C[C@H]2[C@@H]3CC=C4C[C@@H](O)CC[C@]4(C)[C@H]3CC[C@]12C (stereo not given in full),68.5% (inactive)
20,COc1ccc([C@H]2c3[nH]c4ccccc4c3C[C@H]3C(=O)N(CCCCCCC(=O)NO)CC(=O)N23)cc1,53.2% (inactive)
